# From PubChem BioAssay (NCI)
# Compounds without any hit were thinned out: in the full panel of roughly 83,000, 20% have a hit.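 Each cell line was grown in a 96-well plate and treated with one concentration of compound for 48 hours. Values below 10 were considered active.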 Unmarked numbers belong to inactive results. Activity calls are given as the source filed them.
# How the values were obtained:
# Test in all cases: NCI-60 one-dose screen, 48 h (100 = growth as untreated, 0 = no growth, -100 = all killed)
# Settings in all cases: 10 µM unless noted
# DU-145 prostate = system: DU-145 prostate
# K-562 leukemia = system: K-562 leukemia
# MALME-3M melanoma = system: MALME-3M melanoma
# MDA-MB-231 breast = system: MDA-MB-231 breast
# SF-268 CNS = system: SF-268 CNS
# SF-295 CNS = system: SF-295 CNS
# SF-539 CNS = system: SF-539 CNS
# UACC-257 melanoma = system: UACC-257 melanoma
# M14 melanoma = system: M14 melanoma
# HCT-15 colon = system: HCT-15 colon
# HT29 colon = system: HT29 colon
# SNB-75 CNS = system: SNB-75 CNS
# SNB-19 CNS = system: SNB-19 CNS
# U251 CNS = system: U251 CNS
# PC-3 prostate = system: PC-3 prostate
# SK-MEL-5 melanoma = system: SK-MEL-5 melanoma
# UACC-62 melanoma = system: UACC-62 melanoma
# LOX IMVI melanoma = system: LOX IMVI melanoma
# RXF 393 renal = system: RXF 393 renal
# SK-MEL-28 melanoma = system: SK-MEL-28 melanoma
SMILES,growth (DU-145 prostate),growth (K-562 leukemia),growth (MALME-3M melanoma),growth (MDA-MB-231 breast),growth (SF-268 CNS) [%],growth (SF-295 CNS),growth (SF-539 CNS),growth (UACC-257 melanoma),growth (M14 melanoma),growth (HCT-15 colon),growth (HT29 colon),growth (SNB-75 CNS),growth (SNB-19 CNS) [%],growth (U251 CNS) [%],growth (PC-3 prostate),growth (SK-MEL-5 melanoma),growth (UACC-62 melanoma),growth (LOX IMVI melanoma),growth (RXF 393 renal),growth (SK-MEL-28 melanoma)
COc1cc(/C=C/C(=O)c2ccc(Nc3ncnc4ccccc34)cc2)cc(OC)c1,71.7%,4.61% (active),106%,82.9%,38.1,60.8%,71.6%,93.5%,24.7%,45.7%,-38.1% (active),70.9%,62,34.2,43.9%,90.8%,76.9%,5.65% (active),–,–
O=C1Nc2c(ccc(Cl)c2Cl)/C1=C/c1ccc(F)cc1,113%,85%,105%,83.6%,88.8,109%,94.8%,97.9%,93.9%,80.6%,91%,76.1%,73.5,92.8,79.3%,86.8%,79.6%,81.2%,–,–
COc1ccc(Nc2nc(N)nc3c2CCc2occc2-3)cc1,102%,92.4%,110%,99.5%,100,86.2%,96.8%,108%,–,92%,87%,95%,99.4,103,90.4%,94.6%,93.9%,93.1%,114%,106%
O=c1[nH]nc(-c2ccc(Cl)cc2)cc1Cc1cccc([N+](=O)[O-])c1,98.7%,94.2%,119%,72.6%,95.4,92.4%,98.5%,97%,107%,105%,116%,110%,88.5,92.1,91.1%,79.3%,74.3%,93.5%,–,–
O=C(CN1CCOCC1)Nc1ccc2ncnc(Nc3ccc(Oc4cccc(C(F)(F)F)c4)c(Cl)c3)c2c1,40.8%,35%,73.4%,60.1%,59.6,63.5%,78.8%,83.3%,64%,52.2%,54%,73.7%,61.9,62.4,44.5%,58.9%,71%,43.8%,–,–
O=C(NCCc1ccccn1)OCc1nc2nc(Cl)nc(N3CCOCC3)c2[nH]1,12%,0.32% (active),67.8%,28.5%,24.3,91.4%,-13.4% (active),30.6%,4.12% (active),-27.2% (active),-28.9% (active),2.59% (active),37.2,16.3,22.7%,-10.8% (active),24.6%,-49.9% (active),–,41.9%
COc1cccc(-c2nc3occn3c2-c2ccnc(NCCCNS(=O)(=O)c3cccc(F)c3)n2)c1,93.8%,69%,70.2%,104%,87,94.8%,106%,83.8%,–,83.4%,50.7%,117%,109,–,79.4%,48.2%,–,86.5%,99.2%,89.5%
COC(=O)C(c1ccccc1)C(CC(=O)c1ccccc1)c1ccccc1 (centres undefined),95.8%,73.1%,69.7%,98.1%,83.8,79.9%,98.6%,101%,–,97.1%,79.1%,83.2%,101,92.2,62.3%,82.1%,88.7%,82.7%,80.9%,91.8%
O=C1c2ccccc2C(=O)c2c(NCCN=Cc3ccccc3O)cccc21,-26% (active),41.6%,80.2%,66.3%,51.2,2.48% (active),62%,-14.3% (active),35.6%,40.7%,32.4%,68.4%,65.3,60.5,66.7%,61.9%,62.8%,21.3%,–,91.7%
COc1ccc(-c2nc(SCC(C)C)nc(N/N=C(/C)c3ccc(OC)c(OC)c3)c2C#N)cc1,87.7%,69.5%,88.9%,74.5%,79.1,92.8%,80.9%,105%,94%,79.8%,90.4%,80.2%,78.2,89.6,52.5%,74.6%,81.2%,84.3%,–,–
CCCNC(=O)Oc1ccc(/C(=C(\C)c2ccccc2)c2ccc(OCCN3CCCCC3)cc2)cc1,87.9%,10.2%,61.3%,81.9%,72.6,55%,37.5%,-14.1% (active),–,19.2%,4.11% (active),88.9%,79,56.4,57.1%,77.8%,70.6%,73.8%,64.4%,–
O=C(NNc1nc(Cl)nc(N2CCN(C(c3ccccc3)c3ccccc3)CC2)n1)c1ccccc1,46.6%,-38.8% (active),-14.4% (active),-54.3% (active),63.1,92.3%,-33% (active),-1.56% (active),–,–,-78.9% (active),-26.3% (active),32.4,27.3,-46.9% (active),79.4%,3.38% (active),-88.7% (active),-47.1% (active),-6.33% (active)
O=S(=O)(NCCNc1nccc(-c2c(-c3ccc(F)c(O)c3)nc3sccn23)n1)c1ccccc1,77.5%,37.2%,1.46% (active),51.6%,84.5,110%,94.3%,16.2%,14.5%,92.3%,64.6%,137%,113,98.8,67.8%,58.1%,-0.791% (active),27.7%,–,–
COc1cccc(CCC(=O)c2cc3c(N)c(C(=O)Nc4cccc(Cl)c4C)sc3nc2C)c1,13.8%,7.49% (active),41.3%,16.9%,37.3,2.95% (active),-41.6% (active),65.1%,16.4%,13.8%,10.8%,-14.5% (active),24.1,16.7,18.8%,3.62% (active),27%,33.1%,–,–
O=S(=O)(NCCNc1nccc(-c2c(-c3ccc(F)c(O)c3)nc3occn23)n1)c1ccccc1,57.1%,33.6%,-0.538% (active),27.7%,57,93.3%,96%,25%,18.8%,76.6%,61.5%,71.9%,73.8,60.4,55.8%,22.8%,6.23% (active),33.7%,–,–
CCCCCN1C=C/C(=C\C(=O)N(C)c2ccc(Br)cc2)c2ccccc21,104%,76.5%,96.9%,101%,96.2,99.2%,102%,95.1%,–,–,91.6%,91.6%,99.6,92.4,97.3%,–,93.7%,87.6%,92.9%,105%
COC(=O)Nc1ccc(NC(=O)OC)cc1,110%,103%,105%,120%,103,99.7%,106%,66.3%,83.7%,108%,98.4%,80%,103,99.1,77.7%,99.1%,103%,99%,–,116%
